Calls of active or inactive are those of the source. Unless noted, the call rests on the fitted dose curve; in most records, active means well fitted curve in the direction sought with a large enough effect in the repeat runs; inconclusive means weak or mixed curves; inactive means no such curve, though single readings can be large; an effect the other way counts as inactive or inconclusive.
Tests used:
[1] = qHTS assay for small molecules that induce genotoxicity in human embryonic kidney cells expressing luciferase-tagged ATAD5 (AID 651632); further: nearly all actives have a fitted effect of over 15% in size
How it was run: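 ATAD5-luc HEK293T, 2,000 cells/well; cpd or DMSO pin-transferred; 16 hr, 37C/5% CO2; Amplite 30 min RT; luminescence.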

[2] = qHTS assay for small molecule agonists of the p53 signaling pathway - cell viability (AID 651633; calls by dose curve;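 further: p53RE-bla HCT reporter cells with a stable beta-lactamase p53 reporter; series mostly up to about 83 µM; nearly all actives have a fitted effect of over 30% in size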)
How it was run: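 p53RE-bla cells were treated with compound for 16 hours at 37 C. Cytotoxicity was then measured as CellTiter-Glo luminescence after 30 min at room temperature.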

[3] = qHTS assay for small molecule disruptors of the mitochondrial membrane potential - cell viability (AID 720634; calls by dose curve;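 further: human HepG2 liver cancer cells; series mostly up to about 83 µM; nearly all actives have a fitted effect of over 20% in size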)
How it was run: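 Cells: HepG2, 2,000/well, attached overnight. Compound 1 hr, 37 C/5% CO2. +m-MPI dye, +CellTiter-Glo 30 min RT. Readout: luminescence (ATP).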

[4] = qHTS assay to test for compound auto fluorescence at 590 nm (red) in HepG2 cells (AID 720674)
How it was run: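 Fluorescence at 590 nm emission following 540 nm excitation was recorded from HepG2 wells one hour after compound transfer, with DMSO-only wells as vehicle and Rose Bengal sodium equivalency as the scale.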

[5] = qHTS assay to test for compound auto fluorescence at 535 nm (green) in HepG2 cells (AID 720675)
[6] = qHTS assay to test for compound auto fluorescence at 460 nm (blue) in HEK293 cells (AID 720678)
How it was run: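 Triamterene serves as the blue fluorophore standard. Compound signal at 405/460 nm is read in HEK293 wells (2,000 cells, 10% dialyzed FBS) after overnight treatment at 37C.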

[7] = qHTS assay to test for compound auto fluorescence at 535 nm (green) in HEK293 cells (AID 720680)
[8] = qHTS assay to test for compound auto fluorescence at 460 nm (blue) in HEK293 cell free culture (AID 720681)
How it was run: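 Compounds were added to cell-free DMEM with 10% FBS and fluorescence read directly. The blue channel used 405 nm excitation and 460 nm emission, with triamterene as the reference fluorophore.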

[9] = qHTS assay to test for compound auto fluorescence at 535 nm (green) in HEK293 cell free culture (AID 720682)
How it was run: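 Intrinsic compound fluorescence is measured in culture medium containing 10% FBS, with excitation at 485 nm and detection at 535 nm, referenced to fluorescein.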

[10] = qHTS assay to test for compound auto fluorescence at 590 nm (red) in HEK293 cell free culture (AID 720683)
How it was run: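 Cell-free wells of DMEM with 10% FBS received compound, and intrinsic fluorescence was read at excitation/emission 540/590 nm. Values expressed as equivalence to Rose Bengal sodium.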

[11] = qHTS assay to test for compound auto fluorescence at 590 nm (red) in HepG2 cell free culture (AID 720684)
How it was run: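 Compounds are added to culture medium (MEM, 10% FBS) lacking cells, then fluorescence is read at excitation 540 nm, emission 590 nm, with Rose Bengal sodium as the equivalency standard.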

[12] = qHTS assay to test for compound auto fluorescence at 460 nm (blue) in HepG2 cell free culture (AID 720685)
How it was run: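 Compound (23 nL) or DMSO pinned into cell-free MEM with 10% FBS; blue fluorescence read at 405/460 nm excitation/emission, expressed as auto-fluorescence equivalency to triamterene.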

[13] = qHTS assay to test for compound auto fluorescence at 535 nm (green) in HepG2 cell free culture (AID 720686)
[14] = qHTS assay to test for compound auto fluorescence at 460 nm (blue) in HepG2 cells (AID 720687)
How it was run: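 HepG2 cells in MEM with 10% FBS, attached overnight at 37 C, were exposed to compound or DMSO for 1 hr at 37 C, 5% CO2. Blue fluorescence was read at 405/460 nm, with triamterene as reference fluorophore.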

[15] = biological target: Glucocorticoid receptor (Homo sapiens) (UniProt P04150); assay: qHTS assay to identify small molecule agonists of the glucocorticoid receptor (GR) signaling pathway (AID 720691; active means well fitted activation curve with a large enough effect in the signal ratio in the repeat runs, not every such curve was filed as active; inconclusive means weak or mixed curves, or effect the other way; inactive means no such curve, though single readings can be large or run the other way; the % refers to the signal ratio; further: potency means the concentration at half of the fitted maximal effect)
How it was run: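 Fluorescence intensity from LiveBLAzer B/G FRET substrate (2 h, room temperature) reports beta-lactamase expression driven by the glucocorticoid response element in GR-bla HeLa cells after 18 h compound exposure at 37 C.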

[16] = qHTS assay for small molecules that induce genotoxicity in human embryonic kidney cells expressing luciferase-tagged ATAD5 - cell viability (AID 651634; calls by dose curve; further: nearly all actives have a fitted effect of over 25% in size)
How it was run: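 Fluorescence from CellTiter-Fluor, reporting protease activity within live cells, served as the viability read-out. HEK293T cells carrying luciferase-tagged ATAD5 had been treated with compound for 15.5 hr at 37C.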

[17] = qHTS assay for small molecule disruptors of the mitochondrial membrane potential (AID 720635); further: potency means the concentration at half of the fitted maximal effect
How it was run: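 HepG2 cells exposed to compound 1 hr at 37C, then Mito-MPS dye 30 min. Ratio read of aggregate (540/590 nm) versus monomer (490/535 nm) fluorescence.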

[18] = qHTS assay to test for compound auto fluorescence at 590 nm (red) in HEK293 cells (AID 720679)
How it was run: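 We plated HEK293 cells in 10% dialyzed FBS medium, let them adhere for 4-5 hr, then added 23 nL compound. Overnight at 37C and 5% CO2 preceded fluorescence measurement at 540/590nm.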

[19] = biological target: Glucocorticoid receptor (Homo sapiens) (UniProt P04150); assay: qHTS assay to identify small molecule antagonists of the glucocorticoid receptor (GR) signaling pathway (AID 720692; active means well fitted inhibition curve with a large enough effect in the signal ratio in the repeat runs, not every such curve was filed as active; inconclusive means weak or mixed curves, or effect the other way; inactive means no such curve, though single readings can be large or run the other way; the % refers to the signal ratio)
How it was run: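 HeLa GR-bla cells; cmpd + dex 5 nM final, 18 h 37 C; LiveBLAzer B/G FRET substrate 2 h RT; fluorescence intensity read. Antagonist mode, qHTS.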
On the % scale 0 is the no-effect control and ±100 the full control effect.

Glucocorticoid receptor (Homo sapiens), sequence (P04150 whole entry, looked up): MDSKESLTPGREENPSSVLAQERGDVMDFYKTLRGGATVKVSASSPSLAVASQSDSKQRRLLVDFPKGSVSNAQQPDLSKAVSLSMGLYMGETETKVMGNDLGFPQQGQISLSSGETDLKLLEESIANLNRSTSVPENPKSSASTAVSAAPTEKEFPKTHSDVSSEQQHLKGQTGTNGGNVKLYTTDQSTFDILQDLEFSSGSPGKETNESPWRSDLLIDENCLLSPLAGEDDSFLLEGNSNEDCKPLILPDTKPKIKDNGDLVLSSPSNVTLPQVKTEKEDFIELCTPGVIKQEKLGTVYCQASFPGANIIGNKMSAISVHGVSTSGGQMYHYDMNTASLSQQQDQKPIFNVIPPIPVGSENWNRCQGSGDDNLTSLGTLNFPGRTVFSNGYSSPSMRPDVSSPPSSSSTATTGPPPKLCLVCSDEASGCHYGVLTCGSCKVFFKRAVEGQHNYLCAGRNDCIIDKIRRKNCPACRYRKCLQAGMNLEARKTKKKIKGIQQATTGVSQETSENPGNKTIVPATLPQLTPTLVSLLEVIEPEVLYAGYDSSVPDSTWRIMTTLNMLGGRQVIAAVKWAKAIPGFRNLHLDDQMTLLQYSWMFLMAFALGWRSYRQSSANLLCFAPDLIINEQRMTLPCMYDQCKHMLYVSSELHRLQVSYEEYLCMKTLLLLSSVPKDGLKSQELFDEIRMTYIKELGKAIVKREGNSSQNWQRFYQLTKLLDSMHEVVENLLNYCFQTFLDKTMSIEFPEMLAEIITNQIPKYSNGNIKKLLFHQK

CN1CCN(C2=Nc3ccccc3Oc3ccc(Cl)cc32)CC1
inactive: Potency [1] | Potency [2] | Potency [3] | fluorescence, relative to Rose Bengal [4] 0.128% [at 18.6 µM] | fluorescence, % of fluorescein control [5] -0.116% [at 18.6 µM] | fluorescence, % of triamterene [6] 0.0075% [at 18.6 µM] | fluorescence, % of fluorescein [7] 0.0654% [at 18.6 µM] | fluorescence, % of fluorescent control [8] 0.0139% [at 18.6 µM] | activity change [9] -0.0046% [at 18.6 µM] | fluorescence, % of fluorescent control [10] 0.0885% [at 18.6 µM] | fluorescence, % of Rose Bengal [11] -0.256% [at 18.6 µM] | fluorescence, % of fluorescent control [12] -0.0109% [at 18.6 µM] | fluorescence, % of fluorescein control [13] 0.0479% [at 18.6 µM] | fluorescence, % of fluorescent control [14] 0.0039% [at 18.6 µM] | Potency [15]

Cc1ccc([N+](=O)[O-])c(N)c1
inactive: Potency [1] | Potency [16] | Potency [3] | Potency [17] | outcome [4] | outcome [5] | outcome [6] | outcome [18] | outcome [7] | outcome [8] | outcome [9] | outcome [10] | outcome [11] | outcome [12] | outcome [13] | outcome [14]

Cc1c(N)cccc1N
inactive: Potency [2] | Potency [16] | Potency [3] | outcome [4] | outcome [5] | outcome [6] | outcome [7] | outcome [8] | outcome [10] | outcome [11] | outcome [12] | outcome [13] | outcome [14] | Potency [15] | Potency [19]
active: Potency [17] 17.6 µM

CCCNC(C)(C)COC(=O)c1ccccc1
inactive: Potency [1] | Potency [16] | Potency [3] | Potency [17] | outcome [4] | outcome [5] | outcome [6] | outcome [18] | outcome [7] | outcome [8] | outcome [9] | outcome [10] | outcome [11] | outcome [12] | outcome [13] | outcome [14] | Potency [15] | Potency [19]

CC(=O)Oc1cc(C(C)C)c(OCCN(C)C)cc1C
inactive: Potency [1] | Potency [2] | fluorescence, % of fluorescein control [5] 0.0486% [at 18.6 µM] | fluorescence, % of triamterene [6] -0.184% [at 18.6 µM] | fluorescence, % of fluorescent control [18] -0.192% [at 18.6 µM] | fluorescence, % of fluorescein [7] -0.013% [at 18.6 µM] | fluorescence, % of fluorescent control [8] -0.142% [at 18.6 µM] | activity change [9] -0.0795% [at 18.6 µM] | fluorescence, % of fluorescent control [10] -0.128% [at 18.6 µM] | fluorescence, % of Rose Bengal [11] -0.418% [at 18.6 µM] | fluorescence, % of fluorescent control [12] -0.0726% [at 18.6 µM] | fluorescence, % of fluorescein control [13] -0.0374% [at 18.6 µM] | fluorescence, % of fluorescent control [14] -0.0099% [at 18.6 µM] | Potency [15] | Potency [19]

Clc1cccc(-c2cc(Cl)cc(Cl)c2)c1
inactive: Potency [1] | Potency [16] | Potency [3] | outcome [5] | outcome [6] | outcome [18] | outcome [7] | outcome [8] | outcome [9] | outcome [10] | outcome [11] | outcome [12] | outcome [13]

Oc1ccccc1F
inactive: Potency [1] | Potency [3] | Potency [17] | outcome [4] | outcome [5] | outcome [6] | outcome [18] | outcome [7] | outcome [8] | outcome [9] | outcome [10] | outcome [11] | outcome [12] | outcome [13] | outcome [14] | Potency [15] | Potency [19]

CCN(CC)CC1CCCCN1CC(=O)N1c2ccccc2C(=O)Nc2cccnc21 (stereo not drawn)
inactive: Potency [1] | Potency [16] | Potency [3] | Potency [17] | outcome [4] | outcome [5] | outcome [6] | outcome [18] | outcome [7] | outcome [9] | outcome [10] | outcome [11] | outcome [12] | outcome [13] | outcome [14]

CCCCCCOc1ccc(N)cc1
inactive: Potency [2] | Potency [16] | Potency [3] | outcome [5] | outcome [18] | outcome [7] | outcome [8] | outcome [9] | outcome [10] | outcome [11] | outcome [12] | outcome [13]

O=c1[nH]c(=O)n([C@H]2C[C@H](O)[C@@H](CO)O2)cc1C(F)(F)F
inactive: Potency [1] | Potency [16] | Potency [3] | outcome [4] | outcome [5] | outcome [6] | outcome [18] | outcome [7] | outcome [8] | outcome [9] | outcome [10] | outcome [11] | outcome [12] | outcome [13] | Potency [15]

CCOC(=O)COc1ccc2c(c1)CC(NCC(O)c1cccc(Cl)c1)CC2 (stereo not drawn)
inactive: Potency [1] | Potency [16] | Potency [3] | outcome [4] | outcome [5] | outcome [6] | outcome [18] | outcome [7] | outcome [8] | outcome [10] | outcome [11] | outcome [12] | outcome [13]

COc1ccc(Nc2ccc(OC)cc2)cc1
inactive: Potency [3] | outcome [5] | outcome [6] | outcome [18] | outcome [7] | outcome [8] | outcome [9] | outcome [10] | outcome [11] | outcome [12] | outcome [13] | outcome [14] | Potency [19]

CN(CCCN1c2ccccc2CCc2ccccc21)CC(=O)c1ccc(Cl)cc1
inactive: Potency [2] | Potency [3] | outcome [4] | outcome [5] | outcome [6] | outcome [18] | outcome [7] | outcome [10] | outcome [11] | outcome [12] | outcome [13] | outcome [14] | Potency [15]

CN1C(=O)CC(c2ccccc2)C1=O (stereo not drawn)
inactive: Potency [1] | Potency [16] | Potency [3] | outcome [4] | outcome [5] | outcome [6] | outcome [18] | outcome [7] | outcome [8] | outcome [9] | outcome [10] | outcome [11] | outcome [12] | outcome [13] | outcome [14] | Potency [15] | Potency [19]

CCCCC(=O)O[C@]1(C(=O)CO)[C@H](C)C[C@H]2[C@@H]3CCC4=CC(=O)C=C[C@]4(C)[C@@]3(F)[C@@H](O)C[C@@]21C
active: Potency [17] 10.6 µM | Potency [15] 0.0043 µM [inconclusive]
inactive: Potency [1] | Potency [16] | outcome [4] | outcome [5] | outcome [18] | outcome [7] | outcome [8] | outcome [9] | outcome [10] | outcome [11] | outcome [12] | outcome [13] | outcome [14]

— PubChem BioAssay (Tox21)
